# Results reported in PubChem BioAssay (NCATS).
# Records with an inconclusive call do not appear. Active and inactive are the calls of the source. The call rests on the fitted dose curve; in most records, active means well fitted inhibition curve with a large enough effect; inconclusive means small, poorly fitted or top-dose-only effect; inactive means flat fitted curve, though single readings scatter.
# Tested on: Zika virus NS2B-NS3 protease (unlinked complex)
# Assay: Confirmatory screen GU AMC qHTS for Zika virus inhibitors (AID 1347153); further: nearly all actives have a fitted effect of over 70% in size;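 on activity, negative = inhibition: percent inhibition with 0% = no inhibitor control and 100% = no enzyme control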
# Conditions: Recombinant NS2B-NS3 protease, AMC substrate fluorescence; series mostly up to 57.1 µM; activity, negative = inhibition: at the top concentration
# How it was run: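 Unlinked NS2B-NS3 complex (25 nM) in 10 mM Tris-HCl pH 8.0, 0.01% Tween 20 preincubated 15 min with compound, then 10 microM Bz-Nle-KRR-AMC (Km 18.3 µM). Fluorescence change over 15 min, normalized, Hill-fitted.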
# Potency means the concentration at half of the fitted maximal effect.
SMILES,"activity, negative = inhibition",Potency
O=C(c1ccc(F)cc1)C1CCN(CCn2c(=O)[nH]c3ccccc3c2=O)CC1,-11.3% (inactive),–
Cn1ccc2cc3c(cc21)CCN3C(=O)Nc1cccnc1,–,27.1 µM (active)
CCOC(=O)Nc1ccc(NCc2ccc(F)cc2)nc1N,-8.07% (inactive),–
C[C@H]1c2cccc(O)c2C(O)=C2C(=O)[C@]3(O)C(O)=C(C(N)=O)C(=O)[C@@H](N(C)C)[C@@H]3[C@@H](O)[C@@H]21,7.28% (inactive),–
